PubChem BioAssay AID1159580 (chemical genetic matrix, 2015)
About 2,000 (36%) of roughly 5,500 compounds were called active. About 18% were inconclusive and are not listed. No stated cut-off is given here; in the data, active means normalized growth mostly below about 0.91 (no sharp cut-off); inconclusive means no clear call, values can overlap the other calls; inactive means mostly above about 0.92. The list shows a part of the results.

Assay: chemical genetic growth profiling, strain panel (AID 1159580);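 further: tested at 20 µM; growth read once vehicle control cultures reached saturation at 30 °C; 1 = growth at the plate median or of vehicle wells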
Conditions: S. cerevisiae deletion strains, growth OD

Measured: normalized growth

O=C(O)CCCN1C(=O)c2cccc3cccc(c23)C1=O
inactive: locus YAL021C, strain ccr4, stronger effect = lower value 0.983 | locus YAL026C, strain drs2, stronger effect = lower value 1.02 | locus YAL030W, strain snc1, stronger effect = lower value 1.01 | locus YBL061C, strain skt5, stronger effect = lower value 1.01 | locus YBR009C, strain hhf1, stronger effect = lower value 1.02 | locus YBR023C, strain chs3, stronger effect = lower value 1.01 | locus YBR171W, strain sec66, stronger effect = lower value 1.01 | locus YBR231C, strain swc5, stronger effect = lower value 1.01 | locus YBR279W, strain paf1, stronger effect = lower value 1.01 | locus YCL011C, strain gbp2, stronger effect = lower value 1.02 | locus YCL016C, strain dcc1, stronger effect = lower value 1.02 | locus YCL061C, strain MRC1, stronger effect = lower value 1.02 | locus YCL069W, strain vba3, stronger effect = lower value 1.02 | locus YCR088W, strain abp1, stronger effect = lower value 1.02 | locus YDL005C, strain med2, stronger effect = lower value 1 | locus YDL040C, strain nat1, stronger effect = lower value 1 | locus YDR001C, strain nth1, stronger effect = lower value 1.01 | locus YDR069C, strain doa4, stronger effect = lower value 1.02 | locus YDR137W, strain rgp1, stronger effect = lower value 1.01 | locus YDR159W, strain sac3, stronger effect = lower value 1.01 | locus YDR195W, strain ref2 1.05 | locus YDR297W, strain sur2, stronger effect = lower value 1.01 | locus YDR334W, strain swr1, stronger effect = lower value 1.02 | locus YDR335W, strain msn5, stronger effect = lower value 1.01 | locus YDR392W, strain spt3, stronger effect = lower value 0.882 | locus YEL003W, strain gim4, stronger effect = lower value 1.01 | locus YEL037C, strain rad23, stronger effect = lower value 1.01 | locus YEL061C, strain CIN8 (second series), stronger effect = lower value 1.01 | locus YER015W, strain faa2, stronger effect = lower value 1.01 | locus YER016W, strain bim1, stronger effect = lower value 1.02 | locus YER111C, strain swi4, stronger effect = lower value 1.01 | locus YER155C, strain BEM2 (second series), stronger effect = lower value 1 | locus YFR010W, strain ubp6, stronger effect = lower value 1.01 | locus YGL167C, strain pmr1, stronger effect = lower value 1.01 | locus YGL173C, strain kem1, stronger effect = lower value 1.02 | locus YGL227W, strain vid30, stronger effect = lower value 1.02 | locus YGL240W, strain doc1, stronger effect = lower value 1 | locus YGL253W, strain hxk2, stronger effect = lower value 1.02 | locus YHR013C, strain ard1, stronger effect = lower value 0.97 | locus YHR027C, strain rpn1, stronger effect = lower value 1.02 | locus YHR030C, strain SLT2, stronger effect = lower value 1 | locus YHR079C, strain IRE1, stronger effect = lower value 0.998 | locus YHR142W, strain chs7, stronger effect = lower value 0.991 | locus YJL092W, strain hpr5, stronger effect = lower value 1.01 | locus YJL095W, strain BCK1 (second series), stronger effect = lower value 1.01 | locus YJL095W, strain BCK1, stronger effect = lower value 0.998 | locus YJL115W, strain asf1, stronger effect = lower value 1.02 | locus YJL129C, strain trk1, stronger effect = lower value 1.02 | locus YJL154C, strain vps35, stronger effect = lower value 1.01 | locus YJL164C, strain tpk1, stronger effect = lower value 0.992 | locus YJL166W, strain qcr8, stronger effect = lower value 1.01 | locus YJL187C, strain SWE1, stronger effect = lower value 1.01 | locus YJR066W, strain TOR1, stronger effect = lower value 0.963 | locus YKL160W, strain elf1, stronger effect = lower value 0.988 | locus YKR026C, strain gcn3, stronger effect = lower value 1.02 | locus YKR091W, strain srl3, stronger effect = lower value 1.01 | locus YLL001W, strain dnm1, stronger effect = lower value 1.03 | locus YLL026W, stronger effect = lower value 1.01 | locus YLL041C, strain sdh2, stronger effect = lower value 1.01 | locus YLR027C, strain aat2, stronger effect = lower value 1.01 | locus YLR113W, strain HOG1, stronger effect = lower value 1.03 | locus YLR221C, strain rsa3, stronger effect = lower value 0.996 | locus YLR258W, strain gsy2, stronger effect = lower value 1.02 | locus YLR262C, strain YPT6 (second series), stronger effect = lower value 0.983 | locus YLR320W, strain mms22, stronger effect = lower value 0.986 | locus YLR342W, strain FKS1, stronger effect = lower value 1.02 | locus YLR357W, strain rsc2, stronger effect = lower value 1.04 | locus YLR370C, strain arc18, stronger effect = lower value 1.02 | locus YLR384C, strain iki3, stronger effect = lower value 1.01 | locus YML120C, strain ndi1, stronger effect = lower value 1 | locus YMR058W, strain fet3, stronger effect = lower value 1.02 | locus YMR125W, strain sto1, stronger effect = lower value 1.03 | locus YMR129W, stronger effect = lower value 1.02 | locus YMR205C, strain PFK2, stronger effect = lower value 1.03 | locus YMR231W, strain pep5, stronger effect = lower value 1.01 | locus YNL071W, strain lat1, stronger effect = lower value 0.994 | locus YNL183C, strain NPR1, stronger effect = lower value 0.931 | locus YNL209W, strain ssb2, stronger effect = lower value 1.01 | locus YNL248C, strain rpa49, stronger effect = lower value 0.98 | locus YNL322C, strain KRE1 (second series), stronger effect = lower value 1.02 | locus YNR049C, strain mso1, stronger effect = lower value 1.01 | locus YOR001W, strain rrp6, stronger effect = lower value 0.976 | locus YOR070C, strain gyp1, stronger effect = lower value 1.01 | locus YOR080W, strain dia2, stronger effect = lower value 1.02 | locus YOR083W, strain WHI5, stronger effect = lower value 0.995 | locus YOR106W, strain vam3, stronger effect = lower value 1.01 | locus YOR231W, strain MKK1, stronger effect = lower value 1.02 | locus YOR265W, strain rbl2, stronger effect = lower value 1.01 | locus YOR270C, strain vph1, stronger effect = lower value 0.999 | locus YOR290C, strain snf2, stronger effect = lower value 1 | locus YPL051W, strain arl3, stronger effect = lower value 0.982 | locus YPL078C, strain atp4, stronger effect = lower value 0.997 | locus YPL106C, strain sse1, stronger effect = lower value 1.01 | locus YPL240C, strain hsp82, stronger effect = lower value 1.02 | locus YPL256C, strain CLN2, stronger effect = lower value 1.03
